From PubChem BioAssay AID651965 (National Center for Advancing Translational Sciences (NCATS), 2013)
The campaign covered roughly 340,000 compounds. About 6,400 (1.9%) were called active. Where a call stands in place of a potency, no number is given. Inconclusive results (about 4%) are left out. Calls follow the shape of the dose curve; as a rule, active = well fitted falling curve with a large enough effect; inconclusive = small, poorly fitted or top-dose-only effect; inactive = no such curve, though single readings can be large or run the other way. The sample as a whole holds a higher share of actives than the screen did.

biological target: ATP-dependent Clp protease proteolytic subunit (Bacillus subtilis (strain 168)) (UniProt P80244); assay: qHTS Assay for Activators of ClpP; also: the source files actives as falling curves though it sought activators and does not explain the sign; nearly all actives have a fitted effect of over 65% in size; conditions: purified B. subtilis ClpP, FRET peptide cleavage, 20 min; series mostly up to 57.5 µM
How it was run: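 ClpP 10 microg/mL final, pH 8 Tris/KCl buffer with BSA, glycerol, Tween-20; compound pinned in; FRET-FV substrate; RT 20 min; Ex320/Em430; ΔFRET vs ADEP 5.8 microM, DMSO, no enzyme.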
Potency is read from the fitted curve at half-maximal effect.

SMILES | Potency
O=C(N/N=C\c1ccc(Br)cc1)c1ccc(Cn2cccn2)o1 | 25.1 µM (active)
COc1ccc(/C=N/NC(=O)c2ccc(Cl)cc2)cc1COC(C)=O | 25.1 µM (active)
CCOC(=O)N1CCC(NC(=O)C(C)n2c3ccccc3c3cnn(C)c(=O)c32)CC1 (stereo not given) | 28.2 µM (active)
COc1ccc(C(=O)NC(C)CCc2ccccc2)c(OC)c1 (stereo not given) | inactive
Cc1csc[n+]1CCC1CCCCC1 | inactive
CCCS(=O)(=O)Nc1cccc(-c2cn3ccsc3n2)c1 | inactive
Cc1ccc(Cc2c(-c3ccc(C)cc3)nc3c4ccccc4ccn23)cc1 | inactive
COc1ccc(C2Nc3ccccc3C(=O)N2Cc2ccccc2)cc1Cn1nnc2ccccc21 (stereo not given) | 35.5 µM (active)
Cc1ccc(Cn2ccc(NC(=O)C3C4CCC(C4)C3C(=O)O)n2)cc1 (stereo not given) | inactive
CCN(CC)S(=O)(=O)c1ccc(NC(=O)CN(c2cccc(F)c2)S(C)(=O)=O)cc1 | inactive
O=C(OC1CC2CC1[C@H]1CCCCN1C2=O)N1CCOCC1 (stereo not given in full) | inactive
COc1ccc(-n2nnnc2-c2nc3ccccc3s2)cc1 | 28.2 µM (active)
COCCn1c(C)cc(C(=O)COC(=O)CNC(=O)c2ccco2)c1C | inactive
CC(C)(C)c1ccc(C(=O)C[N+]2(C)CCCc3ccccc32)cc1 (stereo not given) | inactive
CC1(C(=O)NS(=O)(=O)c2cccc(OC(F)F)c2)CCN1C(=O)C1CC1 (stereo not given) | inactive
CC1CN(C(=O)c2cccc(NS(=O)(=O)c3ccc(Br)cc3)c2)CC(C)O1 (stereo not given) | inactive
COc1ccccc1CC(=O)Nc1ccc([N+](=O)[O-])cc1OC | 7.08 µM (active)
CC1(c2cccc([N+](=O)[O-])c2)CC(C)(C)N(C(=O)c2ccccc2)c2ccccc21 (stereo not given) | inactive
N#Cc1c(-c2ccc(F)cc2)nc(-c2ccccc2)[nH]c1=O | inactive
O=C(Nc1ccccc1)c1ccc(NC(=O)c2cccs2)cc1 | inactive
COCCn1c(=O)[nH]c2cc(C(=O)NCc3cccnc3)ccc2c1=O | 28.2 µM (active)
CCCNC(=O)c1ccc(N2CCC3(CC2)CC(c2cccc(Br)c2)=NO3)c(NC(=O)c2ccco2)c1 | inactive
COc1cc(C(O)c2nc(-c3cnn(C)c3)cs2)ccc1F (stereo not given) | inactive
S=C(NCCc1ccccc1)NCc1ccccc1Cl | inactive
CCc1nc2c(OCc3ccccc3)cccn2c1N(C)C(=O)c1ccco1 | inactive

SMILES | Potency
CN(C)CCNC(=O)c1ccc(-c2cn3c(-c4ccc(Oc5ccccc5)cc4)cnc3cn2)cc1 | inactive
COCCNc1nc(-n2nc(C)cc2C)nc2sc3c(c12)CCCC3 | 28.2 µM (active)
CCOc1ccc2nc(N3CCCN(C(=O)Nc4ccccc4C)CC3)c(C#N)cc2c1 | inactive
CCCCSc1[nH]c(=O)c(C(=O)OCC)cc1C#N | 31.6 µM (active)
COCCNc1nc(NCc2ccc(NC(C)=O)cc2)c2sccc2n1 | inactive
O=c1cc(CN2CCN(S(=O)(=O)/C=C/c3ccccc3)CC2)c2ccc(O)cc2o1 | 10 µM (active)
Cc1ccccc1CN1C(=O)CSCC1(C)C(=O)Nc1c(C)cccc1C (stereo not given) | inactive
O=C(CCN1C(=O)c2ccccc2C1=O)NCCN1CCOCC1 | inactive
CCc1cc(C(N)=O)c(NC(=O)c2ccc(OC)cc2)s1 | inactive
Nc1nc(N)c(N=O)c(N)n1 | inactive
O=C1NC[C@H](CCCCN2C[C@H](Cc3ccccc3)N(Cc3ccccc3)C(=O)C2=O)N(CCc2ccc(O)cc2)C1=O | inactive
CCN(CC(=O)Nc1ccccc1OC)C(=O)Cn1cnc2ccccc2c1=O | inactive
CCOC(=O)c1cnc(COc2ccccc2Cl)[nH]c1=O | inactive
O=C(c1ccc(N2CCCC2=O)cc1)N1CCN(c2ccc(C(F)(F)F)cc2[N+](=O)[O-])CC1 | inactive
O=C(COc1coc(CN2CCN(c3ccccc3)CC2)cc1=O)Nc1ccccc1F | inactive
C[C@H](NC(=O)CC[C@H]1O[C@@H](n2ccc(=O)[nH]c2=O)[C@H](O)[C@@H]1O)c1cccc2ccccc12 | inactive
CCCCCc1c(-c2cccc(Br)c2)ncn1CCc1ccccc1OC | inactive
CCOC(=O)C1=C(CCc2ccccc2)NC(=O)NC1c1ccc2ccccc2c1 (stereo not given) | inactive
Cc1ccc(-c2nc3c(C)cc(Br)cn3c2Cc2ccccc2)cc1 | inactive
C[C@H](NC(=O)[C@@H]1CCCN1C(=O)[C@@H]1CCCN1C(=O)c1ccccc1)c1ccccc1 | inactive
Clc1ccc(-c2cccc3nccn23)cc1 | inactive
Cc1ccc(N(CCC(=O)O)S(=O)(=O)c2cccc(C(F)(F)F)c2)cc1 | 31.6 µM (active)
CC(C)C1Cc2[nH][nH]c(=O)c2C(c2ccc(Cl)cc2)O1 (stereo not given) | inactive
O=C(C[C@H]1C[C@H]2c3cc(NS(=O)(=O)c4ccc(F)cc4)ccc3O[C@H]2[C@H](CO)O1)NCc1cc(F)ccc1F | inactive
CC(=O)NC(c1ccccc1)c1nc(-c2ccccc2C)cs1 (stereo not given) | inactive

SMILES | Potency
O=C(Nc1ccccc1)N1CCN(C2c3ccccc3-c3ccccc32)CC1 | 31.6 µM (active)
C[C@@H]1CN([C@@H](C)CO)C(=O)c2cc(Br)cnc2O[C@H]1CN(C)Cc1ccc(-c2ccccc2)cc1 | inactive
CO[C@H]1O[C@@H]2O[C@@]3(C)CC[C@@H]4[C@@H](C)CC[C@@H]([C@H]1C)[C@@]24OO3 | inactive
CCC(=O)N(CCc1ccccc1)Cc1cc2cc(C)ccc2[nH]c1=O | inactive
CC(C)C(=O)Nc1ccc2oc(=O)ccc2c1 | 35.5 µM (active)
COc1cccc(-c2nnc(SCCOc3ccc4c(C)cc(=O)oc4c3)o2)c1 | 28.2 µM (active)
O=C(NNc1ncnc2c1cnn2-c1ccccc1)c1ccco1 | inactive
CS(=O)(=O)c1ccc(-c2nnc(NC(=O)c3ccc4c(c3)OCCO4)o2)cc1 | inactive
CCOC(=O)N1CCN(C(=O)c2ccc3nc4cc(Cl)ccc4c(=O)n3c2)CC1 | 3.55 µM (active)
CCN1C(=O)[C@H]2[C@@H](c3ccc(-c4ccc(OC)cc4)cc3)N[C@@](Cc3ccccc3)(C(=O)OC)[C@H]2C1=O | inactive
Cc1ccc(O)c(/C=N/NC(=O)COc2ccc3c(C)cc(=O)oc3c2)c1 | inactive
CN(Cc1ccccc1)c1ccc(/C=C/c2ccnc3ccccc23)cc1 | inactive
COc1ccccc1-c1sc2ccccc2c1C#CC1(O)CCCCC1 | inactive
O=C(COc1coc(CN2CCN(c3ccccc3)CC2)cc1=O)N1CCc2ccccc21 | 28.2 µM (active)
CN(CCOc1ccccc1)C(=O)c1cc(-c2ccco2)nc2ccccc12 | inactive
O=C(Nc1ccn(Cc2ccccc2F)n1)c1ccc(COc2ccc(Cl)cc2Cl)o1 | inactive
CN(C)c1ccc(C=Nc2ccc(/C=C/c3ccnc4ccccc34)cc2)cc1 | inactive
COc1ccc(C=C2CCC3C(CCCC34OCCO4)C2=O)cc1 (stereo not given) | inactive
C[C@@H]1CN([C@H](C)CO)C(=O)CCCn2nncc2CO[C@@H]1CN(C)S(=O)(=O)c1cccc(C#N)c1 | inactive
Nc1ncnc2c1ncn2[C@@H]1O[C@H](C(=O)NCC(F)(F)F)[C@@H](O)[C@H]1O | inactive
CCN(CC)C(=O)C1=C(C)N(Cc2ccc(C(C)(C)C)cc2)C(=O)C(CC(=O)NCc2cccc3ccccc23)C1 (stereo not given) | inactive
CN1OC[C@@H]2CN(C(=O)c3cccnc3)[C@H](c3ccc(N4CCCCC4)cc3)C[C@@H]21 | inactive
Cc1ccc(C(=O)NCCSc2c(C)[nH]c3ccccc23)cc1C | inactive
O=C(NCCCN1CCOCC1)c1cc(-c2ccccc2F)no1 | inactive
CCc1nc2c(OCCc3cccc(OC)c3)cccn2c1N(C)C(=O)c1ccc(C)cc1 | inactive

SMILES | Potency
COc1ccccc1/C=C/c1nc(C#N)c(NC(C)c2ccccc2)o1 (stereo not given) | inactive
COc1ccc(C(C(=O)Nc2c(C)cccc2C)N2CCN(c3ccc(C)cc3)CC2)cc1 (stereo not given) | inactive
O=C(c1ccc(Cl)cc1)n1cnc2ccccc21 | inactive
O=C(Nc1cc(Br)ccc1F)c1nc[nH]c1C(=O)NCc1ccccc1 | inactive
CC(C)(C)c1nc2ccccc2c(=O)n1N1C(=O)c2ccccc2C1=O | inactive
Cc1cccc(N2CCN(C(=O)c3cnn4c(C(F)F)cc(-c5ccccc5)nc34)CC2)c1C | inactive
O=C(Nc1cccc(S(=O)(=O)N2CCOCC2)c1)C12CC3CC(CC(C3)C1)C2 | 31.6 µM (active)
COc1ccc(COC[C@H](CC(C)C)N2CCN(C(=O)c3cccc(C(F)(F)F)c3)CCC2=O)cc1 | inactive
CCOC(=O)c1cc(-c2sc(NC(=O)c3ccccc3)nc2C)n(CCO)n1 | inactive
Cc1cccc(C)c1NC(=O)C(c1cccc2ccccc12)n1c(=O)c(-c2ccco2)nc2ccccc21 (stereo not given) | inactive
Cc1cc(NC(=O)CSc2nc3ccccc3n2CC(C)C)no1 | inactive
CCOC(=O)c1cc(C#N)c(N2CCCCC2)nc1-c1ccccc1 | 28.2 µM (active)
COc1ccc(C(NC(=O)C2CCN(CCCc3ccccc3)CC2)c2cccs2)cc1 (stereo not given) | inactive
COc1ccc(CNc2nc(-c3ccc(Cl)cc3)cc(C(F)(F)F)n2)cc1 | inactive
COCCn1c(=NC(=O)c2ccccc2[N+](=O)[O-])sc2cc(S(C)(=O)=O)ccc21 | inactive
CCc1ccc(C(=O)COC(=O)c2ccco2)cc1 | inactive
CCOC(=O)[C@]12CCCC=C1N(CCC1=CCCCC1)C(=O)[C@H](CC(=O)NCCCOC)C2 | inactive
Nc1nc2c(Br)ccc(Br)c2cc1C(=O)NCCc1ccccc1 | inactive
O=C1/C(=C/c2ccc3c(c2)OCO3)CCC/C1=C\c1ccc2c(c1)OCO2 | 28.2 µM (active)
O=C(COC(=O)c1ncc(Cl)c(Cl)c1Cl)NCc1ccccc1 | inactive
CC1=C(C(=O)N(C(C)C)C(C)C)CC(CC(=O)NCC2CCCCC2)C(=O)N1Cc1ccccc1 (stereo not given) | inactive
CCn1c(=O)c(C(=O)NCc2ccc3c(c2)OCO3)c(O)c2ccccc21 | inactive
Cc1ccc([C@H]2N[C@]3(CCCN(Cc4ccccc4)C3=O)[C@H]3C(=O)N(Cc4ccccc4)C(=O)[C@@H]23)cc1 | inactive
NC(=O)Nc1ccc(/C=C/c2ccnc3ccccc23)cc1 | inactive
CCOC(=O)c1ccc(Nc2cc3ccccc3c(=O)[nH]2)cc1 | inactive
